The source of these data is PubChem BioAssay (NCI).

The structures appear in SMILES notation. Compounds without any hit were thinned out: in the full panel of roughly 83,000, 20% have a hit.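 Single-concentration screen, 48 h exposure, 96-well plates. Endpoint: percent growth. Below 10 = active.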 Unmarked numbers belong to inactive results. Active and inactive are the calls of the source.

Among the test systems are NCI-H23 lung; NCI-H226 lung; NCI-H322M lung; HOP-62 NSCLC; NCI-H460 lung; HOP-92 NSCLC; NCI-H522 lung; 786-0 renal; COLO 205 colon; DU-145 prostate; K-562 leukemia; MALME-3M melanoma; MDA-MB-231 breast; RXF 393 renal; SF-268 CNS; SF-295 CNS; SF-539 CNS; UACC-257 melanoma; M14 melanoma; A549/ATCC NSCLC.
Assay in all cases: NCI-60 one-dose screen, 48 h (100 = growth as untreated, 0 = no growth, -100 = all killed)
Common to all, as to conditions: 10 µM unless noted

Turning to `CCCCNC(=O)Oc1ccc(/C(=C(\C)c2ccc(Cl)cc2)c2ccc(OCCN3CCCCC3)cc2)cc1`, the growth in the experiment on NCI-H23 lung was 78.8%; in the experiment on NCI-H226 lung, 99.1%; in the experiment on NCI-H322M lung, 94.8%; in the experiment on HOP-62 NSCLC, 78.6%; in the experiment on NCI-H460 lung it was 85.9%; in the experiment with HOP-92 NSCLC, 64.5%. In addition, the growth was 85.2% in the experiment with NCI-H522 lung; 63.2% in the experiment with 786-0 renal; 69.2% with COLO 205 colon; 90.4% with DU-145 prostate; 21.6% in the experiment on K-562 leukemia; 81.7% with MALME-3M melanoma. Moreover, the growth with MDA-MB-231 breast is 94%; in the experiment on RXF 393 renal, 79.5%; with SF-268 CNS it was 76.1%; in the experiment with SF-295 CNS it was 91.7%; in the experiment on SF-539 CNS it was 71.7%; in the experiment with UACC-257 melanoma, 35.5%. In addition, the growth in the experiment on M14 melanoma was 68.2%.
`O=C(Oc1cccc2ccccc12)Oc1cccc2ccccc12`: the growth in the experiment with NCI-H23 lung is 90.9%; in the experiment with NCI-H226 lung, 98.5%; in the experiment with NCI-H322M lung, 104%; in the experiment with HOP-62 NSCLC, 96.1%; in the experiment with NCI-H460 lung, 110%; in the experiment on HOP-92 NSCLC it was 62.8%. The growth with NCI-H522 lung is 93.8%; with 786-0 renal, 110%; in the experiment on COLO 205 colon, 127%; with DU-145 prostate, 104%; in the experiment with K-562 leukemia, 103%; in the experiment with MALME-3M melanoma, 98%. For the same compound, the growth in the experiment with MDA-MB-231 breast is 94.2%; in the experiment with RXF 393 renal, 115%; in the experiment on SF-268 CNS it was 75.3%; with SF-295 CNS it was 109%; with SF-539 CNS, 101%; in the experiment with UACC-257 melanoma it was 127%. For the same compound, in the experiment on M14 melanoma, the growth is 96.2%.
As to `Cc1ccc2sc3c(NCCCN)nc4ccccc4c3c(=O)c2c1`, the growth is 79.9% in the experiment with NCI-H23 lung; 93.5% with NCI-H226 lung; 69.1% in the experiment on HOP-62 NSCLC; -54.2% (active) in the experiment on NCI-H460 lung; 44.8% in the experiment on HOP-92 NSCLC; 59.4% in the experiment on NCI-H522 lung. Besides, the growth is 43.5% in the experiment on A549/ATCC NSCLC; 76.7% with 786-0 renal; -42.9% (active) in the experiment on COLO 205 colon; 15.4% in the experiment with DU-145 prostate; -37.7% (active) with K-562 leukemia; 104% in the experiment on MALME-3M melanoma. For the same compound, the growth in the experiment on MDA-MB-231 breast is -14.6% (active); in the experiment on RXF 393 renal it was 71.4%; in the experiment with SF-268 CNS, 65.1%; in the experiment with SF-295 CNS, 88%; in the experiment with SF-539 CNS, 58%; in the experiment with UACC-257 melanoma, 101%. For the same compound, the growth with M14 melanoma is 15%.
As for `Cc1onc2c(-c3ccccc3)n[nH]c(=O)c12`, the growth is 100% with NCI-H23 lung; 110% in the experiment with NCI-H226 lung; 72.5% in the experiment on NCI-H322M lung; 90.2% in the experiment on HOP-62 NSCLC; 109% in the experiment with NCI-H460 lung; 52.3% with HOP-92 NSCLC. Besides, the growth in the experiment on NCI-H522 lung is 94.4%; in the experiment on 786-0 renal, 95%; in the experiment on COLO 205 colon, 146%; in the experiment with DU-145 prostate, 110%; in the experiment with K-562 leukemia, 69.8%; in the experiment on MALME-3M melanoma, 81.5%. Further, the growth was 100% in the experiment on MDA-MB-231 breast; 122% with RXF 393 renal; 121% in the experiment with SF-268 CNS; 97.1% in the experiment on SF-295 CNS; 93.8% in the experiment on SF-539 CNS; 122% in the experiment with UACC-257 melanoma. The growth with M14 melanoma is 105%.
As to `COc1cc(C(=O)/C=C/c2c(Cl)nc3sccn23)cc(OC)c1OC`, the growth with NCI-H23 lung was 91.8%; with NCI-H226 lung it was 92%; in the experiment on NCI-H322M lung, 77.3%; with HOP-62 NSCLC, 83.3%; in the experiment on NCI-H460 lung, 87.1%; with HOP-92 NSCLC, 57.3%. Moreover, the growth with NCI-H522 lung was 61.8%; in the experiment on 786-0 renal, 91.6%; in the experiment on COLO 205 colon, 104%; in the experiment with DU-145 prostate, 83.8%; with K-562 leukemia, 37.6%; in the experiment on MALME-3M melanoma, 91.9%. The growth with MDA-MB-231 breast was 77.2%; in the experiment with RXF 393 renal, 79.5%; in the experiment with SF-268 CNS, 77.8%; in the experiment with SF-295 CNS it was 112%; with SF-539 CNS it was 86.5%; in the experiment on UACC-257 melanoma, 71.3%. Further, in the experiment with M14 melanoma, the growth was 79.4%.
`Cc1nn(-c2ccccc2)c(-n2ccnc2)c1/C=N/Nc1nc(-c2ccc(Cl)c(Cl)c2)cs1`: the growth in the experiment on NCI-H23 lung was 12.5%; in the experiment on NCI-H226 lung, 51.9%; in the experiment on NCI-H322M lung, 76%; in the experiment with HOP-62 NSCLC it was 10.8%; with NCI-H460 lung, 3.5% (active); in the experiment with HOP-92 NSCLC it was -22.9% (active). Also, the growth in the experiment on NCI-H522 lung is 31.5%; in the experiment with 786-0 renal, 20.7%; in the experiment with COLO 205 colon it was 52.1%; in the experiment on DU-145 prostate it was 2.44% (active); in the experiment on K-562 leukemia, 18.7%; with MALME-3M melanoma, 22.5%. Moreover, the growth in the experiment on MDA-MB-231 breast was 6.68% (active); with RXF 393 renal it was -1.62% (active); in the experiment on SF-268 CNS, 41.8%; in the experiment with SF-295 CNS, 57.7%; in the experiment with SF-539 CNS, 59.3%; with UACC-257 melanoma it was 62.7%. Besides, the growth with M14 melanoma was 45.1%.
With `Cc1cc(=O)oc2cc(OC(=O)CN3CCN(C)CC3)ccc12`, the growth in the experiment with NCI-H23 lung is 97.4%; with NCI-H226 lung, 100%; with NCI-H322M lung, 105%; with HOP-62 NSCLC, 99.3%; in the experiment with NCI-H460 lung, 102%; in the experiment on HOP-92 NSCLC it was 88.5%. Besides, the growth in the experiment on NCI-H522 lung was 92.4%; in the experiment on 786-0 renal it was 105%; with DU-145 prostate, 109%; in the experiment on K-562 leukemia, 93.7%; with MALME-3M melanoma, 112%; in the experiment with MDA-MB-231 breast, 101%. Further, the growth in the experiment with RXF 393 renal is 101%; in the experiment with SF-268 CNS it was 97.5%; with SF-295 CNS, 101%; in the experiment on SF-539 CNS, 98.4%; with UACC-257 melanoma it was 109%; in the experiment on M14 melanoma, 97.9%.
For `Cc1ccc(C(CC(=O)O)c2c(C)[nH][nH]c2=O)cc1` (stereo unspecified), the growth is 95.3% in the experiment with NCI-H23 lung; 102% in the experiment on NCI-H226 lung; 104% in the experiment with NCI-H322M lung; 97.9% with HOP-62 NSCLC; 108% in the experiment with NCI-H460 lung; 118% with HOP-92 NSCLC. Further, the growth with NCI-H522 lung was 94.5%; in the experiment on 786-0 renal, 96%; in the experiment with COLO 205 colon, 113%; with DU-145 prostate, 106%; in the experiment with K-562 leukemia, 90.8%; with MALME-3M melanoma, 99.4%. Besides, the growth in the experiment on MDA-MB-231 breast was -33.1% (active); in the experiment with RXF 393 renal it was 102%; with SF-268 CNS it was 94.9%; in the experiment with SF-295 CNS, 102%; with SF-539 CNS it was 97%; in the experiment with UACC-257 melanoma it was 104%. Besides, the growth in the experiment on M14 melanoma is 96.7%.
